Compounds with a hit are over-represented: about 10% of the library has one in this group of screens.
GPT2 inhibitor – blocks human glutamate pyruvate transaminase 2 | Q8TD30 | Recombinant GPT2, coupled pyruvate oxidase/HRP Amplex Red fluorescence | Potency, µM (series often up to 57.7 µM), for the others: at the highest dose activity change, negative = inhibition, most hits filed as inhibitors | 100,000 compounds, 0.25% hits; note: nearly all actives have a fitted effect of over 60% in size
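Inhibition is scored from Amplex Red fluorescence generated when pyruvate oxidase and HRP act on pyruvate released by GPT2. Reactions contain 10ng/uL enzyme, 250uM a-KG and 2mM L-alanine and run 30 min at room temperature.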
NIH3T3 tox – cytotoxic compounds in NIH 3T3 cells; 94,000 compounds, 4.3% hits; Potency, µM (titrated, usually from 96.7 µM), inactives show at the highest dose activity change, negative = cytotoxicity, most hits filed as inhibitors; NIH 3T3 viability, CellTiter-Glo ATP luminescence, 48-72 h; note: nearly all actives have a fitted effect of over 55% in size
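ATP-dependent luminescence (CellTiter-Glo) served as the viability signal for NIH 3T3 cells treated with compound for 48 or 72 hr at 37 °C.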
NPR1 antag – blocks ANP-stimulated signaling of human Npr1 receptor. P16066. HEK293 hNpr1 GloSensor cGMP, ANP-stimulated luminescence. Potency, µM (series often up to 46.3 µM), inactives show top-dose activity change, negative = inhibition, actives largely listed as inhibitors. 76,000 compounds, 1.6% hits. AID 1347048; calls by dose curve; note: nearly all actives have a fitted effect of over 60% in size
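HEK293 cells stably expressing human Npr1 and cGMP GloSensor pGS-40F, loaded 2 h with 2% GloSensor reagent, given compound 30 min at room temperature. Luminescence read before and 20 min after 0.1 nM hNppA.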
HEK cytotox – cytotoxic compounds in HEK 293 cells | HEK 293 viability, ATP luminescence (CellTiter-Glo), 48-72 h | Potency, µM (doses to about 115 µM), inactives show at the top dose activity change, negative = cytotoxicity, actives largely listed as inhibitors | 94,000 compounds, 6.6% hits | AID 1345083; note: nearly all actives have a fitted effect of over 60% in size
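HEK 293 seeded at 250 cells/well receive compound via pintool. After 48 or 72 hr at 37 degree Celsius, 5% CO2 and 95% humidity, CellTiter-Glo is dispensed and luminescence read following 10 min at room temperature.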
Luciferase inh – Photinus pyralis luciferase inhibition | P08659 | purified P. pyralis luciferase, luminescence, biochemical | Potency, µM (highest dose often 115 µM), actives largely listed as inhibitors | 76,000 compounds, 2.5% hits; note: nearly all actives have a fitted effect of over 65% in size
Target sequence (P08659 whole entry, looked up): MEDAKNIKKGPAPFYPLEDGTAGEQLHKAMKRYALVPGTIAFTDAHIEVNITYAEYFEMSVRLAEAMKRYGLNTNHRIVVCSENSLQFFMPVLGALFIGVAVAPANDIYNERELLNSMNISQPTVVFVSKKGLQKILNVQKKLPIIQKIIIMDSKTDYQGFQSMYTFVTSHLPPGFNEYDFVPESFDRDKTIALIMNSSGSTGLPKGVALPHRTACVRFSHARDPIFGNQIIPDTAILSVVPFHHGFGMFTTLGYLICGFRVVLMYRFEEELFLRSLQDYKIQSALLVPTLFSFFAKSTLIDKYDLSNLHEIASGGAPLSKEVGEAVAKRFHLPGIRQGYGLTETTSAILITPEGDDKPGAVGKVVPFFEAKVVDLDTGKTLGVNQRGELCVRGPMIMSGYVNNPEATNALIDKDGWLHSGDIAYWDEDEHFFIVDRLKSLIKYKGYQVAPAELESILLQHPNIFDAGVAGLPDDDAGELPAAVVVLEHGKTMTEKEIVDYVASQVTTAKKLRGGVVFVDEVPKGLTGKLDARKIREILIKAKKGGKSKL
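Purified 10nM P. pyralis luciferase with 10uM D-luciferin and 10uM ATP in 50mM Tris acetate pH 7.5, 10mM Mg acetate, 0.01% Tween-20, 0.05% BSA. qHTS titration; luminescence read by CCD imager.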
Starred values were filed as active, the others as inactive; i = inactive; ? = inconclusive; nt = not tested or not shown; [ ] = another dose, or the depositor's remark. Unless noted, calls come from the whole dose curve; as a rule, active = well fitted curve in the direction sought with a large enough effect; inconclusive = small, poorly fitted or top-dose-only effect, or another doubt; inactive = no such curve, though single readings can be large; an effect the other way counts as inactive or inconclusive. % is set by controls: 0 for no effect and ±100 for the full control effect; potency is the fitted concentration of half-maximal effect.

SMILES	GPT2 inhibitor	NIH3T3 tox	NPR1 antag	HEK cytotox	Luciferase inh
Cc1ccc(CNC(=O)c2ccc3c(c2)CN(Cc2cncs2)CCO3)cc1	-5%	-9%	-11%	?	i
CN1Cc2sccc2C(c2ccc(O)c(O)c2)C1 (centres undefined)	4µM*	nt	nt	nt	nt
O=C(Cc1ccc(F)cc1)NC1CCN(c2nccc(Nc3ccccc3Cl)n2)CC1	-7%	?	nt	?	nt
Cc1ncc2c(N3CC4CCC(C3)N4CC(F)(F)F)nc3ccccc3n12	-8%	?	nt	?	nt
O=c1c2c3c(nn2ccn1Cc1cc(F)ccc1F)CCCC3	i	?	-6%	?	i
O=C(c1nc(-c2ccc(Cl)cc2Cl)c2ccccn12)N1CCN(c2ncccn2)CC1	-17%	?	nt	40µM*	nt
CN(C)C(C(=O)NCc1cc(F)c(F)c(F)c1F)c1cccc(F)c1 (centres undefined)	2%	2%	1%	4%	i
CCCNC(=O)[C@@H]1Cc2cn(Cc3ccncc3)c3cccc(c23)[C@H](CC(C)C)N1	-8%[88.5 µM]	25µM*	?	32µM*	i
Cc1csc(Nc2ccc3ncn(Cc4ccccc4)c(=O)c3n2)n1	i	?	1%[70.6 µM]	?	i
CC(C)Oc1ccc(CN2CCC(C)(c3noc(C4CCOCC4)n3)CC2)cc1	i	0%	1%	-14%	i
CN(Cc1ccccc1C(F)(F)F)C(=O)Nc1ccccc1	1%[88.5 µM]	?	0%[70.6 µM]	?	?
CC(C)c1ccc(CN2CCCC3(CCN(c4ncccc4C(N)=O)C3)C2)cc1 (centres undefined)	i	?	-7%	40µM*	i
O=C(COc1ccccc1)NC1CCCc2c1[nH]c1c(Cl)cccc21 (centres undefined)	-5%	?	-2%	45µM*	i
O=C(NCCC1=CCCCC1)c1ccc(Cn2ccn3nc4c(c3c2=O)CCCC4)cc1	-28%	?	-22%	40µM*	i
O=C(c1cccc(Cl)c1)N1CCC(C(=O)N2CCC(N3CCOC3=O)CC2)CC1	-21%	-17%	nt	-1%	nt
COC(=O)c1cccc(NC(=O)c2ccc3c(c2)N(C)C2CCCCCN2C3=O)c1 (centres undefined)	i	45µM*	?	?	?
Cc1ccc(CNC(=O)c2ccc3c(c2)CN(Cc2cccc(F)c2)CCO3)cc1	i	?	-9%	?	i
Cc1ccc(C2Cn3nnc(C(=O)N4CCC(C(=O)NC(C)c5ccc(F)cc5)CC4)c3CO2)cc1 (centres undefined)	i	?	5%	?	35µM*
COC(=O)CNC(=O)C1CCN(C(=O)c2ccc(-c3ccccc3OC)cc2)CC1	i	-6%	nt	?	nt
CCNC(=O)N1CC2=CC(C)(C)COc3ccc(OC)c(c32)C1	nt	-29%	nt	?	nt
COc1ccccc1CNC[C@H]1Cn2c(-c3cccc(Cl)c3)cnc2CO1	i	?	0%[70.6 µM]	79µM*	i
CN(C)C(=O)N1CCC(C(=O)N2CCC(N3Cc4cccn4C3=O)CC2)CC1	i	-14%	nt	-4%	nt
COCc1nc2nc(-c3ccccc3)c(-c3ccc(N4CCN(C)CC4)nc3)cc2n1C	-26%[88.5 µM]	?	14µM*	?	?
O=C(C1CCC1)N1CCC[C@H](n2c(=O)n(CC3CC3)c3cccnc32)C1	i	?	nt	?	nt
CCn1cc(S(=O)(=O)N2CCCCC2c2nc(CCOc3ccc(F)cc3)no2)cn1 (centres undefined)	i	?	-19%	45µM*	i
SMILES	GPT2 inhibitor	NIH3T3 tox	NPR1 antag	HEK cytotox	Luciferase inh
O=C(C1CCCN(Cc2cccc(-c3cccs3)c2)C1)N1CCC(c2ccccc2)CC1 (centres undefined)	nt	40µM*	nt	45µM*	nt
CCOc1ccc(NC(=O)Cn2cccc2-c2nc(-c3ccc(F)cc3)no2)cc1	i	0%	8%	-12%	i
CC(C)N1[N]C(=C2C=c3cc(O)ccc3=N2)c2c(N)ncnc21	0.61µM*	nt	nt	nt	nt
CCOc1ccccc1NC(=O)N1CCC(c2cc(-c3cccc(OC)c3)n[nH]2)CC1	4%	35µM*	-23%	?	i
CN1CCCCCC(O)c2cc(C(=O)NCCCc3ccccc3)ccc21 (centres undefined)	i	?	-15%	?	i
CCn1nccc1C(=O)N1CCC(c2noc(COc3ccc(F)cc3)n2)C1 (centres undefined)	-16%	?	-28%	45µM*	i
Cc1cn2nc(C(=O)N3CCC(C)CC3)cc2c(N(C)Cc2ccccc2)n1	0%	35µM*	17%	?	i
CC(=O)N1CCC2(CC1)OC(=O)N(Cc1ccccc1)C2(C)c1ccccc1 (centres undefined)	2%[88.5 µM]	25µM*	-1%[70.6 µM]	-23%[172 µM]	i
Cc1cc(-c2nc(-c3c(C)noc3C)cc3c2cc(C)n3CCN(C)C)ccn1	-26%[88.5 µM]	?	-5%[70.6 µM]	?	i
CCCNC(=O)c1coc(COc2ccc3c(c2)C(c2cccc(C)c2)N(C(=O)C2CC2)CC3)n1 (centres undefined)	i	?	?	13µM*	i
CCN(CC)C(=O)[C@@H]1C[C@@H](O)CN1C1CCN(C(=O)c2cccc(OC)c2)CC1	i	-19%	nt	-25%	nt
CN1CC(=O)N(C2CCCCC2)Cc2c(NCCCO)ncnc21	i	-7%	nt	1%	nt
COc1ccc(NC(=O)N2CC3CN(C)CC(C2)O3)cc1	i	-9%	-2%	3%	i
Cc1ncsc1CN1CCC2(CC1)CN(Cc1ccccc1)CC2CO (centres undefined)	i	?	-11%	?	i
COc1ccc(CNC(=O)C[C@@H]2CCNC[C@@H]2Cc2cc(CSc3ccccc3)on2)cc1	i	?	-29%	50µM*	i
C#CCNC(=O)c1cc(-c2ccsc2)c2nncn2n1	i	?	nt	-24%[172 µM]	nt
COc1ccc(C(=O)N[C@H]2C[C@@H](Cc3cc(-c4ccccc4)on3)C2(C)C)cc1	-9%[88.5 µM]	50µM*	?	45µM*	?
CCn1nc(C)cc1C(=O)N1CCCN(Cc2ccc(F)cc2)C(C(C)C)C1 (centres undefined)	i	-19%	-1%	?	i
CN1CCC(N[C@H]2C[C@@H](Cc3cc(C(C)(C)C)on3)C2(C)C)CC1	-8%[88.5 µM]	50µM*	2%[70.6 µM]	28µM*	i
Cc1cc(C)cc(-c2ccc(C=O)cc2)c1	-5%[88.5 µM]	?	nt	126µM*	nt
